Screening data: PubChem, National Center for Advancing Translational Sciences (NCATS)
SARS PLP yeast = blocks SARS-CoV papain-like protease in a yeast assay; hit rate 0.19% among 330,000; Potency, µM (titrated, usually from 32.9 µM), without a hit: at the top dose activity, positive = growth rescue, usual class: activators; S. cerevisiae expressing SARS-CoV PLpro, growth rescue; calls by dose curve; further: potency means the concentration at half of the fitted maximal effect; 0% is about no effect; nearly all actives have a fitted effect of over 55% in size
Shiga inhibitor = Shiga toxin inhibition | inhibition, % at 38.7 µM | hit rate 9.2% among 290,000 | Vero cells, Shiga toxin protein synthesis inhibition reporter; in the data active means inhibition mostly above about 28%, no sharp cut-off; inactive means mostly below about 43%; further: 0% is about no effect
Pf growth 48h = P. falciparum growth inhibition at 48 hours (one generation); P. falciparum luciferase growth in erythrocytes, 48 h; Potency, µM (top dose mostly 28.7 µM), without a hit: at the highest dose activity change, negative = inhibition, hits mostly inhibitors; hit rate 5.9% among 310,000; AID 504832; further: potency means the concentration at half of the fitted maximal effect; on the % scale 0 is the no-effect control and ±100 the full control effect
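In quantitative HTS format, infected erythrocytes bearing luciferase-reporter parasites were treated for a single generation at 37 C. Luminescence after adding detection reagent served as the growth measure.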
Pf growth 96h = inhibits malaria parasite growth, 96 h; P. falciparum luciferase reporter growth, 96 h; Potency, µM (highest dose often 28.7 µM), inactives show top-dose activity change, negative = inhibition, actives largely listed as inhibitors; hit rate 6.9% among 320,000; AID 504834; further: potency means the concentration at half of the fitted maximal effect; on the % scale 0 is the no-effect control and ±100 the full control effect
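P. falciparum expressing integrated firefly luciferase grown in erythrocytes (2% hematocrit, 0.05% parasitemia final) with compounds for 96 hours at 37 C, 5% CO2. Growth inhibition read as loss of luminescence after adding luciferase detection reagent.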
CHX counter = counter-screen hit for Shiga toxin inhibitors, cycloheximide. max response, %. hit rate 12% among 300,000. cell reporter, cycloheximide protein synthesis inhibition counterscreen; in the data active means max response mostly above about 13%, no sharp cut-off; inactive means mostly below about 14%; further: read at 38.3 µM for the half of the compounds with a filed dose; 0% is about no effect
NS1 inh = influenza NS1 inhibition; Potency, µM (top dose mostly 46.1 µM), for the others: top-dose activity, positive = more growth; hit rate 0.4% among 270,000; AID 2326; calls by dose curve; further: potency means the concentration at half of the fitted maximal effect; actives are rising curves; nearly all actives have a fitted effect of over 50% in size
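Growth recovery, yeast-based: influenza A NS1 expressed in S. cerevisiae causes slow growth, and suppressors are detected by OD600. The parent strain without NS1 is used as positive control.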
* = called active by the depositor; i = inactive; ? = inconclusive; . = no result shown; [ ] = remark or other dose. Most compounds without a hit are left out; they make up all but 21% or so of the library. Unless noted, the call rests on the fitted dose curve; in most records, active means well fitted inhibition curve with a large enough effect; inconclusive means small, poorly fitted or top-dose-only effect, or another doubt; inactive means no such curve, though single readings can be large or run the other way.

SMILES	SARS PLP yeast	Shiga inhibitor	Pf growth 48h	Pf growth 96h	CHX counter	NS1 inh
COC1=C2C[C@H](C)C[C@H](OC)[C@H](O)[C@@H](C)/C=C(/C)[C@H](OC(N)=O)[C@@H](OC)/C=C\C=C(\C)C(=O)NC(=CC1=O)C2=O	.	-8	.	.	-1	.
CCOC(=O)/C(=N/Nc1ccc(OC)cc1)Sc1nnc(CCc2ccccc2)n1-c1ccccc1	9%	-23	13%	-18%	31*	27%
CC1=C(C)/C(=N\OS(=O)(=O)c2ccc(C)cc2)C=CC1=O	-83%	-6	?	-1%	-9	-40%
COc1ccc(-c2csc(NC(=O)CSc3n[nH]c(C)n3)n2)cc1	-3%	108*	20%	0%	31*	12%
CCCCCCCCCCOC(=O)c1csc2nnsc12	10%	-1	-1%	17%	1	13%
C/C(=N/OC(=O)c1ccccc1)c1oc(C)nc1C	-1%	64*	-6%	0%	51*	-10%
O=C(/C=C/c1cccc(Cl)c1)NCCc1ccccc1	-62%	107*	42%	0%	65*	-17%
O=C(NCCCN1CCCC1)C1CCN(C(=O)c2cc3sccc3n2Cc2ccc(F)cc2)CC1	8%	-9	.	10µM*	-2	4%
Cc1nc(CNC(=O)CC2C(=O)NCCN2Cc2ccc(F)cc2)cs1 (stereo not given)	-1%	11	21%	-26%	1	9%
Cc1ccc(C(=O)Nc2cccc(N(C)S(C)(=O)=O)c2)cc1S(=O)(=O)Nc1ccccc1	4%	-7	5%	?	-2	-13%
O=C(CCN1CCOCC1)Nc1ccc2c(c1)CCC2	-3%	17	20%	3.7µM*	12	-12%
N#Cc1ccc(/C=N/NC(=O)c2cc(-c3cccs3)nc3ccccc23)cc1	-19%	27	?	?	22*	-20%
COc1cccc(Oc2cn[nH]c2-c2ccc(OC)cc2O)c1	-42%	23	8.3µM*	.	-1	-132%
Cn1ccnc1SCc1ccc([N+](=O)[O-])cc1	5%	-5	1%	?	-3	-3%
CC(C)(C)c1ccc(OCCn2ccccc2=O)cc1	-2%	93*	-11%	171%	37*	-60%
O=[N+]([O-])c1ccc(CN2CCN(c3ccc(Cl)cc3)CC2)o1	-15%	-6	3%	-25%	6	0%
COc1ccc(NC(=O)Nc2cccs2)cn1	1%	18	12%	22%	9.5*	5%
O=C(CSc1n[nH]c(-c2ccccc2F)n1)NCC(=O)Nc1ccc(F)c(F)c1F	0%	21	22%	4%	-1	.
COc1ccc(C(c2nnnn2Cc2cccs2)N2CCN(c3ccc(F)cc3)CC2)cc1OC (stereo not given)	0%	3	5.9µM*	13µM*	10	-5%
CCCCNc1c(N)n(CC(C)C)c(=O)[nH]c1=O	-2%	3	15µM*	5%	-3	.
COc1cccc(/C=C2\SC(N3CCCC(C)C3)=NC2=O)c1OC (stereo not given)	1%	56*	12%[0.00184 µM]	-4%	17*	-7%
COc1ccc(-n2c(C)c([N+](=O)[O-])c3ccc(O)c(CN(C)C)c32)cc1	-2%	-12	0.83µM*	?	-6	?
Cc1ccccc1CCN(C(=O)Cn1nnc2ccccc21)C(C(=O)NCC1CCCO1)c1nc2ccccc2n1C (stereo not given)	5%	-8	-19%	30%	0	10%
Cn1cccc1/C=N/NC(=O)c1cccc(OC(F)(F)C(F)F)c1	-4%	63*	41%	41%	30*	7%
COc1cc(/C=N/N2CCCCC2)cc(OC)c1O	0%	24	2%	-7%	8	4%
SMILES	SARS PLP yeast	Shiga inhibitor	Pf growth 48h	Pf growth 96h	CHX counter	NS1 inh
Cn1nc(NC(=O)CC(C)(C)CC(=O)O)c2ccccc21	0%	-2	3%	5%	3	-1%
O=C(Nc1cccc(F)c1)c1ccco1	0%	42*	110%	7%	29*	-5%
O=C(c1ccccc1)c1nn(-c2ccc(Cl)cc2)c(=O)cc1C(F)(F)F	-3%	33*	?	?	13*	-48%
CN(C)c1cc(N/N=C/c2ccc(Cl)cc2)nc(N(C)C)n1	-13%	44	?	-17%	11	.
O=C(Cn1cnc2ccccc2c1=O)N/N=C/c1ccc(Br)cc1	2%	21	9%	64%	1	2%
CCCCn1nnnc1SCC(=O)c1ccccc1F	-7%	-22	?	1%	0	-10%
O=C1C(=O)N(CCO)C(c2ccc(Br)cc2)/C1=C(\O)c1ccccc1 (stereo not given)	-3%	-10	34%	-99%	1	12%
CC(C)CCNC(=O)c1cc(C(=O)c2cc(F)ccc2O)cn(CCC(C)C)c1=O	0%	3	1.5µM*	?	-2	.
CCN1C(=O)C(=Cc2cccc(OC)c2Oc2ccc([N+](=O)[O-])cc2[N+](=O)[O-])SC1=S	0%	-10	5.2µM*	10µM*	1	4%
COc1ccc(NS(=O)(=O)c2cccc(C(=O)NCc3ccco3)c2)cc1	-6%	.	-9%	-24%	.	.
O=C(O)c1cccnc1Sc1ccc(Br)cc1	-1%	-6	-1%	-3%	-2	-6%
COc1ccc(C(=O)NCC2(c3ccc(OC)c(OC)c3)CCCC2)c(OC)c1	2%	-8	12µM*	?	-1	-10%
COc1ccccc1/C=C/C=N/n1c(-c2ccccn2)n[nH]c1=S	2%	64*	74%	78%	34*	15%
COc1ccccc1NS(=O)(=O)c1ccc(NN=C2CCCC2)c([N+](=O)[O-])c1	18%	-14	-29%	12µM*	-1	?
N=C(N)c1ccc(N=Nc2c(O)ccc3c2[nH]c2ccccc23)cc1	.	.	.	.	.	-5%
Nc1ccc(S(=O)(=O)NC2(C(F)(F)F)NC(=O)N(c3ccccc3F)C2=O)cc1 (stereo not given)	-1%	36	36%	-20%	13	3%
O=C(Nc1ccccc1)c1sc2cc(C(F)(F)F)cnc2c1-c1cccs1	-7%	-13	?	.	-3	-1%
O=C(CSc1ccccc1)N1CCCC(N2CCN(c3ccccc3)CC2)C1 (stereo not given)	0%	-6	6%	?	11	-3%
COc1cc([C@H]2c3[nH]c4ccccc4c3C[C@H]3C(=O)N4[C@@H](c5cc(OC)c(OC)c(OC)c5)c5[nH]c6ccccc6c5C[C@H]4C(=O)N23)cc(OC)c1OC	5%	-13	0.41µM*	0.47µM*	-4	9%
Cc1cccc(NC(=O)c2ccc3c(c2)OCCO3)c1	-7%	41*	58%	?	31	-27%
